Assay results reported in PubChem BioAssay AID651812 (National Center for Advancing Translational Sciences (NCATS), 2012).
Screen size: about 2,100 compounds; about 650 (31%) were called active. Roughly 16% stayed inconclusive and do not appear here. Calls follow the shape of the dose curve; as a rule, active = well fitted inhibition curve with a large enough effect; inconclusive = small, poorly fitted or top-dose-only effect; inactive = flat fitted curve, though single readings scatter. Some of the results follow.

Assay: qHTS for inhibitors of Vif-A3G interactions: Cherry picks; also: nearly all actives have a fitted effect of over 80% in size
Conditions: HeLa A3G-eYFP + Vif (tagged APOBEC3G with the HIV-1 protein that degrades it), 24 h; Potency: eYFP fluorescence increase; series mostly up to 36.9 µM
Method in brief: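 HeLa cells stably expressing A3G-eYFP and Vif, cultured overnight then exposed to compounds at several concentrations for 24 hours at 37 C, 5% CO2; cellular yellow fluorescence (488 nm ex, 500-530 nm em) imaged on Acumen, MG132 positive control.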
Potency is read from the fitted curve at half-maximal effect.

Potency, inactive:
Cc1cccc(OCCOc2ccccc2C=C(C#N)C#N)c1
O=C(O)c1ccc(N/N=C/C(Br)=C/c2ccccc2)cc1
CC(C)Cn1c(N)c(C(=O)COC(=O)c2ccc([N+](=O)[O-])o2)c(=O)n(C)c1=O
Cc1cc(NC(=O)CSc2nc(-c3cccs3)nc3ccccc23)no1
O=C(/C=C/c1cccs1)NCc1ccc2c(c1)OCO2
O=C(OCCC12CC3CC(CC(C3)C1)C2)c1ccc(NCc2cc(O)ccc2O)cc1
Cc1noc(C)c1COc1ccc(C(=O)NNC(=O)c2ccccc2)cc1
CCN(CC)c1ccc(/C=N/NC(=O)c2ccco2)cc1
Cc1ccc(S(=O)(=O)N2CCCCC2)cc1NC(=O)Cn1ncc(Cl)c(Cl)c1=O
COc1ccc(N2CC(C(=O)N/N=C/c3ccc(C)cc3)CC2=O)cc1 (stereo unspecified)
O=C(N/N=C/c1cccc2ccccc12)c1n[nH]c2c1CCCC2
Cc1ccc(N2C(=O)[C@@H]3[C@H](C2=O)[C@H]2C=C(C(=O)c4ccccc4)C=CN2[C@@H]3C(=O)c2ccc(Cl)cc2)cc1
COc1ccc(/C=C/c2ccnc3ccccc23)c(OC)c1
COc1ccccc1Nc1cc2cc(Br)ccc2c(=O)[nH]1
COc1ccc(C2C(C#N)=C(N)Oc3cc(N)ccc32)cc1OC (stereo unspecified)
CC(=O)Nc1ccc(-c2ccnc3c2CC(C(=O)Nc2cccc(N(C)C)c2)O3)cc1 (stereo unspecified)
O=C1N/C(=C\c2ccccc2)c2ccccc21
CCOc1ccc(N/C=C/C(=O)c2cc(OC)c(OC)c(OC)c2)cc1
Cc1ccc(-c2ccc(/C=N/NC(N)=S)o2)cc1
COc1cc(Cn2c3ccc(NC(=O)CCc4ccccc4)cc3c(=O)n2C)ccc1F
O=[N+]([O-])c1ccc(N=Nc2ccc(O)c3ccccc23)cc1
CCOC(=O)c1ccc(NC(=O)Cn2ncc(Cl)c(Cl)c2=O)cc1
COc1ccc(OC)c(NCc2cccn2-c2nnc(N3CCC(C)CC3)s2)c1
O=C(Nc1ccc2c(c1)OCCO2)C(=O)c1c[nH]c2ccccc12
COc1ccc(OC)c(-c2cc(-c3cccnc3)nc(N)c2C#N)c1
COc1cc(CCC(=O)Nc2nnc(C)s2)cc(OC)c1OC
CCC/C=N/NC(=O)c1[nH]c2c([N+](=O)[O-])cccc2c1C
CCN(CC)c1ccc(/C=N/NC(=O)c2ccco2)c(O)c1
CCN(CC)c1ccc2cc(-c3nc4sc5c(c4c(=O)[nH]3)CCC(C(C)(C)C)C5)c(=O)oc2c1 (stereo unspecified)
COc1cc(/C=N/NC(=O)c2cc(-c3c(C)nn(-c4ccccc4)c3C)n[nH]2)ccc1O
CCOC(=O)C1CCCN(C(=O)c2ccc3nc(-c4cccc(OC)c4)oc3c2)C1 (stereo unspecified)
O=C(Cn1nc2c(cc1=O)CCCC2)NCc1ccc(Cl)cc1
Cc1cccc(C(=O)Nc2nnc(C3=COCCO3)o2)c1
CNc1cncc(-c2cc(C)c(O)c(C)c2)n1
CN(C)c1ccc2nc3c(=O)[nH]c(=O)nc-3n(CC(O)C(O)C(O)CO)c2c1 (stereo unspecified)
O=C(c1ccccc1)C1C(=O)c2ccccc2C1=O
COc1ccc(C(=O)N/N=C/c2ccccc2OC(=O)c2ccccc2)cc1
COc1ccc(COc2cc(-c3cccc(OC)c3)nc3ccc(NC(=O)c4ccc(OC)cc4)cc23)cc1
CC(=O)Nc1ccc(-c2ccnc3c2CC(C(=O)NCc2cccc(Cl)c2)O3)cc1 (stereo unspecified)
COc1ccc(NC(=O)c2c(C)noc2-c2snnc2C)cc1
NNC(=S)Nc1c(F)cc(F)cc1Br
Cc1ccc([N+](=O)[O-])cc1-c1ccc(/C=C(\C#N)c2[nH]nc(N)c2C#N)o1
CCOC(=O)c1ccc(N=Nc2c(C)c(C#N)c(O)[nH]c2=O)cc1
Clc1ccc(-c2csc3ncnc(Sc4nnnn4C4CC4)c23)cc1
Cc1cc(C)c(S(=O)(=O)Oc2ccccc2[N+](=O)[O-])c(C)c1
O=C(c1cc(-c2ccncc2)nc2ccccc12)N1CCN(c2ccccn2)CC1
CCCn1c(C2CCCN2c2nc(-c3cccc(Br)c3)cs2)nc2ccccc21 (stereo unspecified)
COc1ccc(S(=O)(=O)N2CCCOC2CNC(=O)C(=O)NCCc2ccco2)cc1C (stereo unspecified)
CCCCN(C(=O)c1ccc([N+](=O)[O-])s1)c1c(N)n(CCCC)c(=O)[nH]c1=O
COc1ccc(-c2nnc(NC(=O)c3ccc([N+](=O)[O-])o3)o2)c(OC)c1
CC(CC(=O)Nc1ccc2c(c1)c(=O)n(C)n2-c1ccccc1F)c1ccccc1 (stereo unspecified)
COc1cc(-c2noc(C)c2/C=C/c2ccc(OC(C)=O)cc2)cc(OC)c1OC
N#C/C=C/N1CCN(C(=O)c2ccco2)CC1
CSc1nc2ccccc2cc1/C=C(\C#N)c1cccc(C)c1
O=C(CSc1nc(-c2ccco2)cc(C(F)(F)F)n1)Nc1cccnc1
COc1ccc(NC(=O)c2cccc3ccccc23)cc1
C/C(=N\NC(=O)c1cc(-c2ccncc2)nc2ccccc12)c1ccc(N2CCOCC2)cc1
COc1cccc(NC(=O)Nc2nc(-c3ccc(OC)c(OC)c3)cs2)c1
COc1ccc(-c2csc(-c3ccc(O)cc3)n2)cc1
CCCn1c(SCC(=O)Nc2ccccc2OC)nnc1-c1ccco1
Cc1cc(=O)oc2cc(OCC(=O)N3c4ccccc4CC3C)ccc12 (stereo unspecified)
O=C(Cn1ncc(Cl)c(Cl)c1=O)Nc1ccc2c(c1)OCO2

Potency, active:
Cc1ccc2nc(SCC(=O)Nc3ccc4sc(C)nc4c3)c(C#N)cc2c1 18.4 µM
N=C1S/C(=C\c2ccc(-c3cccc(Cl)c3)o2)C(=O)N1c1nccs1 20.6 µM
CC1CCN(c2ccc3c(c2)S(=O)(=O)c2cccc(C(=O)NCc4cccc(F)c4)c2C3=O)CC1 14 µM
COc1cc(/C=C2\SC(=S)N(NC(=O)c3ccccc3O)C2=O)ccc1O 23.1 µM
CN(/N=C/c1ccc(N(C)C)cc1)C1=NS(=O)(=O)c2ccccc21 17.7 µM
Oc1sc(C=Nc2ccc(F)cc2)c2ccccc12 2.91 µM
CCN(CC)C(=O)Cn1c(C)c(/C=C/c2cc[n+](C)cc2)c2ccccc21 12.5 µM
CCS(=O)(=O)N1N=C(c2cccc(NS(C)(=O)=O)c2)CC1c1ccc(C)cc1 (stereo unspecified) 18.4 µM
C(=C\c1ccco1)/C1=NN(c2ccccc2)C(c2ccco2)C1 (stereo unspecified) 23.1 µM
COC(=O)c1cc(NC(=O)c2ccccc2)c(=O)oc1/C=C/Nc1ccc(Oc2ccccc2)cc1 11.6 µM
CN(C)c1ccc(/C=C2\SC(=S)N(Nc3ncc(C(F)(F)F)cc3Cl)C2=O)cc1 3.66 µM
CCOC(=O)c1ccc(NC(=O)CSc2nc(-c3ccc(F)cc3)cc(C(F)(F)F)c2C#N)cc1 20.6 µM
CC[n+]1ccc(/C=C/c2c[nH]c3ccccc23)cc1 14.6 µM
CC(C)CC[n+]1ccccc1/C=C/c1ccc(N(C)C)cc1 20.6 µM
CN(C)S(=O)(=O)c1ccc2c(c1)/C(=C/c1cc3c([nH]1)CCCC3)C(=O)N2 2.23 µM
COc1cc(/C=C(/C#N)c2nc3ccccc3[nH]2)ccc1OC(=O)c1ccco1 3.53 µM
O=Cc1sc(Nc2ccccc2)nc1Cl 23.1 µM
O=C(N/N=C\C=C\c1ccc([N+](=O)[O-])o1)c1cccs1 15.8 µM
O=C(CSc1nc2ccc(Nc3nc(N4CCOCC4)nc(N4CCOCC4)n3)cc2s1)Nc1ccccc1F 5.8 µM
C=CCN1C(=O)/C(=C\C=C2\N(C)c3ccccc3C2(C)C)SC1=S 0.651 µM
CCOc1cc(/C=C2/SC(=S)N(CC3CCCO3)C2=O)ccc1O (stereo unspecified) 20.6 µM
CN(C)c1ccc(/C=C/c2nc3ccccc3c(=O)n2CCO)cc1 18.4 µM
COc1ccc(C(=O)C[n+]2cc(Br)cc3ccccc32)cc1 20.6 µM
CCCCN(CCCC)S(=O)(=O)c1ccc(C(=O)Nc2sc3c(c2C(N)=O)CCN(CC)C3)cc1 29.1 µM
CCOC(=O)C1=C(Cc2ccc(F)cc2)C(=O)c2ccccc2C1=O 20.6 µM
COc1cc(Nc2nc3ccccc3n3nnnc23)cc(OC)c1OC 20.6 µM
CC(C)(C)C(=O)c1sc2nc(-c3cccs3)cc(C(F)(F)F)c2c1N 1.3 µM
COc1cc2c3nnc(-c4ccc(F)cc4)c-3cn(Cc3ccc(C)cc3)c2cc1OC 5.59 µM
CN1C(=O)/C(=C\c2ccc(N(C)C)cc2)OC1=S 4.98 µM
O=C1/C(=C\c2cc([N+](=O)[O-])ccc2O)SC(=S)N1Cc1ccc(Cl)cc1 18.4 µM
Cc1ccc(O)c(NC(=O)c2cc(-c3ccccc3O)no2)c1 20.6 µM
Cc1ccc2nc(/C(C#N)=C/c3ccc(-c4ccc(F)cc4F)o3)[nH]c2c1 23.1 µM
CCN1/C(=C/c2cccc[n+]2C)Sc2ccc(OC)cc21 16.4 µM
N#CC(C(=O)NCc1ccccc1)c1nc2ccccc2nc1N1CCCC1 (stereo unspecified) 18.4 µM
